Screens as filed in PubChem.
In the library only some 12% were active in any assay of this set; here they are far more common.
JMJD2A Tudor inh = blocks the human JMJD2A Tudor domain; AlphaScreen JMJD2A-Tudor / H3K4me3 peptide binding; Potency, µM (doses to about 114 µM), usual class: inhibitors; 390,000 compounds, 4.4% hits; AID 504339; note: nearly all actives have a fitted effect of over 50% in size
TDP1 inh = TDP1 (human) enzyme inhibition | Q9NUW8 | recombinant TDP1, AlphaScreen DNA substrate cleavage | Potency, µM (highest dose often 130 µM), hits mostly inhibitors | 350,000 compounds, 0.28% hits | AID 485290; note: nearly all actives have a fitted effect of over 40% in size
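Compounds were preincubated with Tdp1 (1 nM final) for 15 min at room temperature before substrate (15 nM final) started a 5 min reaction; beads (10 ug/ml final) were then added for 10 min before AlphaScreen detection.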
Sfp PPTase inh = blocks B. subtilis Sfp PPTase activity; AID 1490; Potency, µM, hits mostly inhibitors; Biochemical Sfp PPTase activity, qHTS; Q9F4F7; 310,000 compounds, 3.5% hits;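 note: the enzyme is Sfp with the accession as filed and its product quenches rhodamine fluorescence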
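Fluorescence-quenching assay with 15 nM Sfp, 5 uM rhodamine-CoA and 12.5 uM BHQ-2-labelled ybbR peptide in pH 7.6 Hepes/MgCl2 buffer. Enzyme was pre-incubated with compound for 15 min at room temperature. Rate was taken from the 30-min fluorescence change (525/598 nm).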
HP1b binding inh = inhibitors of HP1-beta chromodomain binding to methylated histone tails | Potency, µM (series often up to 114 µM), actives largely listed as inhibitors | P83916 | AID 540317 | AlphaScreen HP1-beta / biotin-H3K9me3 peptide binding | 390,000 compounds, 0.56% hits; note: nearly all actives have a fitted effect of over 70% in size
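HP1-beta protein (50 nM final) preincubated 30 min at room temperature with biotinylated H3(1-18)K9me3 peptide (50 nM) in PBS pH 7.4, 0.01% Tween-20, then compound added for 30 min. AlphaScreen streptavidin donor/nickel chelate acceptor beads (10 ug/mL final), 30 min dark, luminescence read.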
BAZ2B inh = blocks human BAZ2B; AlphaScreen BAZ2B-H3K14Ac peptide displacement; Potency, µM (titrated, usually from 114 µM), usual class: inhibitors; 360,000 compounds, 4.4% hits; AID 504333; note: nearly all actives have a fitted effect of over 60% in size
Target sequence (Q9UIF8 whole entry, looked up): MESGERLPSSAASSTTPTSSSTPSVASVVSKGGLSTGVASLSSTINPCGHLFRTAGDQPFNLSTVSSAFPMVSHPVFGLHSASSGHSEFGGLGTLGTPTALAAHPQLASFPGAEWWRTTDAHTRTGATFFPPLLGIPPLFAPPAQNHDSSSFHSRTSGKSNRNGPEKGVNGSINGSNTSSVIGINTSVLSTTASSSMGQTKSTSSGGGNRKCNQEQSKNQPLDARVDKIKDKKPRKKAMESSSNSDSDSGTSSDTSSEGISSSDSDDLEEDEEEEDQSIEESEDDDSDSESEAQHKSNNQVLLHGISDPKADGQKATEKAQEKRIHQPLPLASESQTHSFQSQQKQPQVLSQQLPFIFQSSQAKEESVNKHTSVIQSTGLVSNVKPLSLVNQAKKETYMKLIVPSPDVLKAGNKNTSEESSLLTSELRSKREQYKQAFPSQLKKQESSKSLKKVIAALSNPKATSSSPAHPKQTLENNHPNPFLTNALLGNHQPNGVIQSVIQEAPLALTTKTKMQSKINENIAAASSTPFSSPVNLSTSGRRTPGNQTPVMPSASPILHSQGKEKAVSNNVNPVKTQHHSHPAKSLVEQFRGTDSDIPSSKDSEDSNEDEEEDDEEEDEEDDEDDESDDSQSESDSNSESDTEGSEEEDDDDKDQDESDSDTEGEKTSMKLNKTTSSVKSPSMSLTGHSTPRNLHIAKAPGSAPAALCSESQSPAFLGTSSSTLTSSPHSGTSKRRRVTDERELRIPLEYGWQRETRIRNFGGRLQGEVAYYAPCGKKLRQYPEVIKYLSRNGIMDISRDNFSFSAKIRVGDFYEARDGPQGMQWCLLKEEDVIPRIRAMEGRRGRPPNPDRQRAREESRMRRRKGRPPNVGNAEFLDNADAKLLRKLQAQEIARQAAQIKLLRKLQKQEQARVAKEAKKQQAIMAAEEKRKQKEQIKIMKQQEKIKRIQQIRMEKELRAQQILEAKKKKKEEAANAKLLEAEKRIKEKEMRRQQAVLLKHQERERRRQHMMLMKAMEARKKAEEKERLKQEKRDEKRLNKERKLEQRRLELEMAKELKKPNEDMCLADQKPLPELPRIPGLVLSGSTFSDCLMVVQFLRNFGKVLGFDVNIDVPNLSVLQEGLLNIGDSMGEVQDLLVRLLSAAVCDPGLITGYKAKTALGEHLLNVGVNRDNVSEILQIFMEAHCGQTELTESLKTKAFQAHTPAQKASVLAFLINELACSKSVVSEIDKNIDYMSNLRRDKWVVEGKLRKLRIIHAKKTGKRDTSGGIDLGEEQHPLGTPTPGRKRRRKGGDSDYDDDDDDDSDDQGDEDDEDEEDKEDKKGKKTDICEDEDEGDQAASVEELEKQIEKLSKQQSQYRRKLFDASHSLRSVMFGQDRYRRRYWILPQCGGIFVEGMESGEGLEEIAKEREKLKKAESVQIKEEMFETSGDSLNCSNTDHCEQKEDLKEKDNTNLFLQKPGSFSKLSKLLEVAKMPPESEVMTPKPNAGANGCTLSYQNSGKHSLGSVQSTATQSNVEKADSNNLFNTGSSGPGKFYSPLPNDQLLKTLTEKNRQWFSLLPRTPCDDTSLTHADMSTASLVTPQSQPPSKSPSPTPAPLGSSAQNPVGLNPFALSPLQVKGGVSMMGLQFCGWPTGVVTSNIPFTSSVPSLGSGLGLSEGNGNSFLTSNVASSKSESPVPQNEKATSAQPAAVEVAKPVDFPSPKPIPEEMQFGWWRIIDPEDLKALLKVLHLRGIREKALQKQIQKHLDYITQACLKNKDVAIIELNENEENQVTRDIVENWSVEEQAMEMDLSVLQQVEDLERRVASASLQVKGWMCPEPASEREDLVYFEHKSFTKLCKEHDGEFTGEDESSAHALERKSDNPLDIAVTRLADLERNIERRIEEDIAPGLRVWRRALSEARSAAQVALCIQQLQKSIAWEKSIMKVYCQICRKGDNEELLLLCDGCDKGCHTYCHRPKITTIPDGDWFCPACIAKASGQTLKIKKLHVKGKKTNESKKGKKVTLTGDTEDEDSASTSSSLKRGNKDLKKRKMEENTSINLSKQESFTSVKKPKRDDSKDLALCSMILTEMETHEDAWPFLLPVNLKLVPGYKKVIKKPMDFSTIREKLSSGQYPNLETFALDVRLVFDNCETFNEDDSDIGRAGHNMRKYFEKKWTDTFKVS
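AlphaScreen luminescence quantifies BAZ2B engagement of H3K14Ac peptide; the protein and biotinylated peptide are both at 50 nM final, buffer PBS pH 7.4 with 0.01% Tween-20, all steps at room temperature.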
G9a block = blocks human histone lysine methyltransferase G9a. G9a H3K9 monomethylation, AlphaScreen, 2 h. Potency, µM (doses to about 102 µM), usual class: inhibitors. 350,000 compounds, 8.8% hits. AID 504332; note: nearly all actives have a fitted effect of over 75% in size
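Enzyme 20 nM + cpd, 15 min RT; add b-H3K9 pep 500 nM / SAM 20 uM; 2 h RT; anti-H3K9me1 Ab 0.5 ug/mL + SA donor / anti-rabbit acceptor beads 20 ug/mL each, 10 min; AlphaScreen read.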
Numbers stand for hits; 0 = inactive; ? = inconclusive; - = no result shown; ! = not confirmed by another sample; [ ] = dose if it differs, or a comment. Calls come from the whole dose curve; as a rule, active = well fitted curve in the direction sought with a large enough effect; inconclusive = small, poorly fitted or top-dose-only effect, or another doubt; inactive = no such curve, though single readings can be large; an effect the other way counts as inactive or inconclusive.

SMILES	JMJD2A Tudor inh	TDP1 inh	Sfp PPTase inh	HP1b binding inh	BAZ2B inh	G9a block
CCOc1ccc(NC(=O)CN(C)C(=O)c2cn(-c3ccccc3)nc2-c2cccs2)cc1OCC	0	0	0	0	?	0[0.501 µM]
O=C1c2ccccc2C(=O)c2c1oc(C(F)(F)F)c2C(=O)c1ccccc1	?	0	0	?	7.1µM	4µM
Cc1cc[n+](-c2nc3ccccc3nc2C(=C=[N-])C#N)cc1	0	0	0	0	0	50µM
C=CCOc1ccc(-c2nc3c(c(=O)[nH]c(=O)n3CCCC)n2C)cc1OC	31.6µM	0	0	0	0	0
CCCOc1ccc(N/C=C/C(=O)c2ccc(OC)c(OC)c2)cc1	28.2µM	-	0	0	0	-
CSC(=Nc1ccc(Cl)cc1)N[n+]1ccccc1	0	0	0	0	0	2µM
OCc1ccc(-c2ccc(-c3ccc(CO)s3)o2)s1	-	0	0	-	-	1.58µM
OC(COCC1COc2ccccc2O1)CN1CCN(c2ccccn2)CC1 (centres undefined)	45µM!	0	0	0	0	0
Cn1cccc1/C=C1\SC(=S)N(CC(=O)O)C1=O	0	0	0	0	0	0
O=C(Nc1nnc(CCc2ccccc2)s1)C1CCN(C(=O)c2ccco2)CC1	0	-	-	0	-	-
CC(Nc1ccccc1)c1cc(Cl)ccc1O (centres undefined)	0	0	0	0	0	0
Cc1ccc(C(C)C)cc1S(=O)(=O)Nc1ccncc1	0	-	0	0	0	?
O=[N+]([O-])c1cc(/C=N/n2cnnc2)ccc1N1CCCC1	0	0	0	0	0	0
O=C(CSc1nc(-c2ccccc2)cs1)NC(=O)NCc1ccco1	0	0	?	0	0	0
O=[N+]([O-])c1cccc(C=Nc2cc3c(cc2Br)OCCO3)c1	?	0	0	0	?	50µM
Cc1ccc(C(=O)Oc2oc(-c3ccco3)nc2C=Nc2ccc(Cl)cc2)cc1	0	0	?	0	0	50µM
COc1cc(SC)ccc1C(=O)NC1CCCCC1	0	0	0	0	0	1.12µM
Cn1ccnc1/C(=N\NC(=O)c1ccccc1)c1cccc([N+](=O)[O-])c1	0	0	0	0	0	39.8µM
CCOc1cc2[nH]c(=S)n(CCCN(CC)CC)c(=O)c2cc1OCC	?	0	0	0	0	?
O=C(NNC(=O)c1cccnc1SCc1cccc([N+](=O)[O-])c1)c1cccnc1	0	0	0	0	0	35.5µM
CCN(CC)CCCOc1nc(C)nc2c1oc1ccccc12	0	0	0	0	?	35µM
O=c1cc(Cn2ccnc2)c2cc(O)ccc2o1	0	-	0	0	?	0
COC(=O)c1ccc(OCC2c3cc(OC)c(OC)cc3CCN2C(=O)c2ccccc2C)cc1 (centres undefined)	?	0	-	0	?	0
CC(=O)NC(=S)NNC(=O)COc1ccc(Br)cc1	25µM	0	0	0	0	1.8µM
COc1ccc(OC)c(NC(=O)C2CCCCC2C(=O)O)c1 (centres undefined)	0	0	0	0	0	0
SMILES	JMJD2A Tudor inh	TDP1 inh	Sfp PPTase inh	HP1b binding inh	BAZ2B inh	G9a block
Brc1ccc(-c2nc3ccccc3s2)s1	0	0	0	0	0	0
NS(=O)(=O)c1ccc(CCNC(=O)CNC(=O)c2ccc(Oc3ccccc3)cc2)cc1	0	0	0	0	0	0
O=C(N/N=C/c1cccc([N+](=O)[O-])c1)c1nc2ccccc2c(=O)[nH]1	0	0	0	0	0	0
CCOc1ccc(CCNC(=O)c2ccc(C)c(-n3c(C)nc4cccnc43)c2)cc1OCC	0	0	-	0	0	0
CCOc1ccc(NC(=O)CNC(=O)c2nn(-c3ccc(OC)cc3)c(=O)c3ccccc23)cc1	0	0	0	0	0	0
CC(=O)c1nc(N2C(=O)CC(Cc3cccc(C)c3)C2=O)sc1C (centres undefined)	0	0	0	0	0	0
CCOc1ccc(C(=O)Nc2ccc(-c3nc4ccccc4s3)c(C)c2)cc1OCC	0	0	-	0	0	0
Cc1ccc(NC(=O)CN(C)S(=O)(=O)c2ccc3[nH]c4c(c3c2)CCCC4)c(Cl)c1	?	0	-	0	0	11.2µM
CCOc1ccc2[nH]c(=O)c(CN(Cc3ccco3)C(CC)c3nnnn3Cc3ccccc3)cc2c1 (centres undefined)	0	0	?	0	0	35µM
Cc1[nH]c2ccc(-c3n[nH]c(=S)n3C)cc2c1C	4.5µM	0	0	?	?	4µM
CSc1nnc(-c2cc[n+](C)cc2)n1CCO	89.1µM	0	0	0	0	7.94µM
Cc1ccc(C(=O)N2CCc3cc(CNC(=O)CSc4ccccc4)ccc32)cc1	0	0	-	0	0	0
CC(=O)OC[C@@H]1O[C@@H](O/N=C2/C[C@@H](O)[C@@H](O)[C@@H]3[C@H]4C(=O)N(c5ccc(F)cc5F)C(=O)[C@@H]4CC[C@@H]23)[C@H](OC(C)=O)[C@H](OC(C)=O)[C@@H]1OC(C)=O	-	0[21 µM]	0	-	-	-
Cn1nc(-c2ccccc2)cc1NC(=O)c1cccs1	0	0	0	0	0	-
CCN1CCN(C(=O)Cn2ncc3c([nH]c4ccccc43)c2=O)CC1	0	0	0	0	0	0
CCOc1cccc(/C=N/NC(=O)c2cccnc2)c1O	89µM	0	0	0	32µM	0
CC(C)Sc1nc2[nH]ncc2c(=O)[nH]1	0	0	50µM	0	0	35µM
CCn1c(NN)nc2sc3c(c2c1=O)CCC3	?	0	56µM	0	0	45µM
COc1ccc(/C=N/NC(=O)c2ccc(O)cc2O)cc1CSc1ccccn1	?	0	0	?	56µM	50µM
O=C(Cc1csc(-c2cccc(Cl)c2)n1)Nc1cccc(S(=O)(=O)NC2=NCCC2)c1	0	-	-	0	0	14µM
C=CCNCCOc1ccc(C)cc1[N+](=O)[O-]	50µM	-	0	?	40µM	-
Fc1cccc(Cl)c1CNc1n[nH]c(-c2ccco2)n1	0	0	-	0	?	0
Cc1ccc2nc(-c3ccc(NC(=O)c4ccco4)cc3)[nH]c2c1	0	0	0	0	0	28.2µM
Cc1cc(/C=N/n2c(COc3ccccc3)nc3ccccc3c2=O)c(O)c([N+](=O)[O-])c1	13µM	0	0	?	4.5µM	0
Cc1c(NC(=O)C(=O)/C=C(\O)c2ccc(Cl)cc2)c(=O)n(-c2ccccc2)n1C	13µM	0	0	0	?	0
SMILES	JMJD2A Tudor inh	TDP1 inh	Sfp PPTase inh	HP1b binding inh	BAZ2B inh	G9a block
NC(N)=Nc1ccc(C=C2C=Cc3ccccc32)cc1	?	-	-	0	-	-
O=C(NCCSc1ncc(-c2ccc(F)cc2)[nH]1)c1ccco1	0	0	-	0	0	50µM
Cc1cc(C(=O)N/N=C/C=C/c2cccc([N+](=O)[O-])c2)n[nH]1	0	0	0	0	0	0
Cc1cccc(C)c1NC(=O)c1cccnc1	0	-	0	0	0	0[0.501 µM]
CC(C)CN(C(=O)COC(=O)/C=C/c1ccc(Cl)c(Cl)c1)c1c(N)n(Cc2ccccc2)c(=O)[nH]c1=O	0	0	-	0	0	0
O=C1NC(=O)C(c2ccccc2[N+](=O)[O-])=C1Nc1ccc(O)c(Cl)c1	?	0	56.2µM!	0	50.1µM	1.5µM
